Counter-ions that a name gives are not always drawn.
The compounds below were run on FLX1 + dox-induced PRKAR1A G325D (assay: difference in log2 fold change of viability vs plate median (dox-induced PRKAR1A G325D minus uninduced); higher = compound less effective when PKA is inhibited). Conditions: concentration: not stated (2 or 5 uM); 5 days.
Procedure: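 For each plate a log2 fold change vs the plate median was derived, and the values without dox were subtracted from those with dox, averaged over three biological replicates.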

Row | Compound | difference in log2 fold change of viability
1 | Cc1cnc(Nc2ccc(OCCN3CCCC3)cc2)nc1Nc1cccc(S(=O)(=O)NC(C)(C)C)c1 | -0.00786
2 | CC(C)c1cnn2c(NCc3ccccc3)cc(NCCCCCCN)nc12 | -0.0617
3 | CC1(C)CNc2cc(NC(=O)c3cccnc3NCc3ccncc3)ccc21 [Motesanib Diphosphate (AMG-706)] | 0.326
4 | COc1cc(F)c(F)c(Nc2ccc(I)cc2F)c1NS(=O)(=O)C1(C[C@H](O)CO)CC1 [Refametinib (RDEA119, Bay 86-9766)] | 0.183
5 | Cc1cc(F)c(Nc2ncnc3cc(OCc4ccccc4)ccc23)cc1O | 0.0836
6 | COc1ccc(-c2nc(N3CCOCC3)c3sc(CN(C)c4ncc(C(=O)NO)cn4)cc3n2)cn1 | 0.159
7 | CN(C)Cc1cccc(N=C(c2ccccc2)c2c(O)[nH]c3cc(C(=O)N(C)C)ccc23)c1 | 0.0526
8 | Nc1nc(Nc2ccc(S(N)(=O)=O)cc2)nn1C(=O)c1c(F)cccc1F | 0.0351
9 | CN1CCN(c2nc(C3=C(c4c[nH]c5ccccc45)C(=O)NC3=O)c3ccccc3n2)CC1 [Sotrastaurin] | -0.157
10 | CN1CC[C@H](c2c(O)cc(O)c3c(=O)cc(-c4ccccc4Cl)oc23)[C@H](O)C1 [Flavopiridol HCl] | 0.222
11 | CCOc1cc(N2CCC(O)CC2)ccc1Nc1ncc2c(n1)N(C)c1ccccc1C(=O)N2C | 0.697
12 | CNC(=O)c1nn(C)c2c1C(C)(C)Cc1cnc(Nc3ccc(N4CCN(C)CC4)cc3)nc1-2 | 0.64
13 | O=C(NC(NC(=S)Nc1ccc(F)c([N+](=O)[O-])c1)C(Cl)(Cl)Cl)C(c1ccccc1)c1ccccc1 (stereo not drawn) | 0.101

— the supplement of paper PMC9925115
